{"source": "PubChem BioAssay AID2315", "about": "(National Center for Advancing Translational Sciences (NCATS), 2010)", "note": "About 27,000 (9.3%) of roughly 290,000 compounds were called active. The sample holds actives, similar compounds and a random draw of the others, so the mix is not that of the screen. Values without a mark were called inactive. Cut-off read from the data, not from the text of the source: active = inhibition mostly above about 28% (no sharp cut-off); inactive = mostly below about 43%.", "data": [{"assay": "A qHTS for Small Molecule Inhibitors of Shiga Toxin; note: 0% is about no effect", "conditions": "Vero cells, Shiga toxin protein synthesis inhibition reporter; at 38.7 µM, hits give high values", "values": [{"smiles": "COc1ccccc1-n1c(SCC(=O)Nc2cccc(C(=O)O)c2)nnc1-c1ccccc1O", "inhibition": "6.46%"}, {"smiles": "C=CCNC(=O)c1ccc(C)c(Br)c1", "inhibition": "19.7% (active)"}, {"smiles": "CCCCNC(=O)N(O)C1N(/N=C/c2ccc(N(C)C)cc2)C(=S)SC1(C)C", "note": "(stereo not given)", "inhibition": "-5.76%"}, {"smiles": "O=C(O)c1ccc2c(=O)n3c(nc2c1)/C(=C/c1ccc(OC(F)F)cc1OC(F)F)CC3", "inhibition": "1.37%"}, {"smiles": "CCOCCCNC(=O)C1(O)c2cc(Br)ccc2NC(=O)N1c1ccc(C)c(C)c1", "note": "(stereo not given)", "inhibition": "-7.51%"}, {"smiles": "CC(C)[C@@H]1COC(c2cccc(C3=N[C@H](C(C)C)CO3)c2)=N1", "inhibition": "46.5% (active)"}, {"smiles": "Clc1ccccc1SCc1nc2ccccc2[nH]1", "inhibition": "79.4% (active)"}, {"smiles": "Cc1cc(NC(=O)CCN2CCN(Cc3ccccc3)CC2)ccc1Br", "inhibition": "3.31%"}, {"smiles": "COC(=O)c1ccc(NC(=O)Nc2ccc(C)cc2)cc1", "inhibition": "46% (active)"}, {"smiles": "CC(=O)Nc1c2c(nn1-c1ccc(C)cc1C)CS(=O)C2", "note": "(stereo not given)", "inhibition": "-1.19%"}, {"smiles": "Cc1ccc(S(=O)(=O)N2CCC(C)CC2)cc1C(=O)NCc1ccccn1", "inhibition": "5.07%"}, {"smiles": "COC(=O)c1sccc1NC(=O)c1cc(OC)c(OC)c(OC)c1", "inhibition": "14.1%"}, {"smiles": "Cc1ccc(NS(=O)(=O)c2ccc(C(C)(C)C)cc2)cn1", "inhibition": "1.36%"}, {"smiles": "O=C(c1ccc(Cn2cc([N+](=O)[O-])cn2)o1)N1CCCC1", "inhibition": "-5.81%"}, {"smiles": "COc1ccc2nc(SCc3ccccc3)nc(C)c2c1", "inhibition": "70.1% (active)"}, {"smiles": "ONC(=Nc1ccccc1)c1ccccc1Cl", "inhibition": "-18.8%"}, {"smiles": "O=C(CN1CCOC1=O)N1CCCC(Nc2ccc(F)c(F)c2)C1", "note": "(stereo not given)", "inhibition": "13.5%"}, {"smiles": "COc1ccccc1CN(C)C(=O)c1cc2ccccc2o1", "inhibition": "5.75%"}, {"smiles": "CCNC(=O)CCc1nc(-c2ccc(C(C)(C)C)cc2)no1", "inhibition": "42.8% (active)"}, {"smiles": "Cc1ccc(/C=N/NC(=O)c2cc3ccccc3cc2O)o1", "inhibition": "51.6% (active)"}, {"smiles": "CCC(=O)Nc1ccc(-c2ccc(N3CCCCC3)nn2)cc1", "inhibition": "63.9% (active)"}, {"smiles": "Cc1noc(C)c1-c1ccc2ncnc(NCc3ccc(F)c(F)c3)c2c1", "inhibition": "10.1%"}, {"smiles": "Cc1ccc(C)c(C(C)NC(=O)C2CCCO2)c1", "note": "(stereo not given)", "inhibition": "-10.5%"}, {"smiles": "Cc1ccc(C)c(-n2cc(CN3CCN(C(=O)c4ncn[nH]4)CC3)c(-c3ccccc3)n2)c1", "inhibition": "8.93%"}, {"smiles": "O=C(Nc1ccncc1)Nc1ccc(F)cc1", "inhibition": "30.2%"}, {"smiles": "Oc1ccc(CN2CCN(c3ncccn3)CC2)cc1", "inhibition": "-3.72%"}, {"smiles": "COC(=O)C(C)Oc1ccc2c(c1)O/C(=C\\c1cccc(Br)c1)C2=O", "note": "(stereo not given)", "inhibition": "-4.67%"}, {"smiles": "O=C(CP(=O)(c1ccccc1)c1ccccc1)N1CCOCC1", "inhibition": "-5.31%"}, {"smiles": "O=C(c1n[nH]c2c1CCC2)N1CCCC(Nc2cccc(F)c2)C1", "note": "(stereo not given)", "inhibition": "-2%"}, {"smiles": "Cc1c2cnn(CC(=O)NCc3ccccn3)c(=O)c2c(C)n1Cc1ccc(Cl)cc1", "inhibition": "-4.19%"}, {"smiles": "CC(=O)N1CCOc2ccc(S(=O)(=O)N3CCC(C(=O)Nc4ccccc4F)CC3)cc21", "inhibition": "-3.81%"}, {"smiles": "O=C(CN1CCCCCC1)Nc1ccc(Cl)cc1F", "inhibition": "1.73%"}, {"smiles": "Cc1onc(NC(=O)c2ccc([N+](=O)[O-])o2)c1Br", "inhibition": "71.2% (active)"}, {"smiles": "CC(NC(=O)c1cc(-c2ccccc2)on1)c1ccccc1", "note": "(stereo not given)", "inhibition": "0.984%"}, {"smiles": "Cn1cc(CNC(=O)c2ccc(OC3CCN(Cc4ccccn4)CC3)cc2)cn1", "inhibition": "4.02%"}, {"smiles": "CCOC(=O)C1(Cc2ccccc2C)CCCN(C(=O)c2ccc(COC)o2)C1", "note": "(stereo not given)", "inhibition": "121% (active)"}, {"smiles": "O=C(COc1ccccc1)Nc1ccc(C(=O)N2CCCC2)cc1", "inhibition": "9.15%"}, {"smiles": "COCCNc1ccc(-c2n[nH]c(=O)c3ccccc23)cc1[N+](=O)[O-]", "inhibition": "-2.3%"}, {"smiles": "CCOC(=O)c1ccc2[nH]c3c(c2c1)CCCC3NC=O", "note": "(stereo not given)", "inhibition": "90.9%"}, {"smiles": "CC(=O)c1ccc(NC(=S)NC(=O)CC(C)C)cc1", "inhibition": "26.8% (active)"}, {"smiles": "C=CCn1c(SCC(=O)NCCCO)nc2sc3c(c2c1=O)CCC3", "inhibition": "8.99%"}, {"smiles": "NS(=O)(=O)c1ccc(CCNC(=O)c2ccc(Cl)cc2[N+](=O)[O-])cc1", "inhibition": "12.8%"}, {"smiles": "Cc1ccccc1NC(=O)NNC(=O)OC(C)(C)C", "inhibition": "-3.29%"}, {"smiles": "COc1cc(SC)ccc1C(=O)N(Cc1ccccc1)c1ccccc1", "inhibition": "-14.7%"}, {"smiles": "Cc1ccc(SCC(=O)c2sc(-c3ccccc3)nc2C)cc1", "inhibition": "-2.76%"}, {"smiles": "COc1ccc(C(=O)Nc2nc(-c3ccc(OC)cc3)c(-c3ccc([N+](=O)[O-])cc3)s2)cc1", "inhibition": "-3.81%"}, {"smiles": "CC(C)c1nnc(NC(=O)C2CC(=O)N(CCc3ccc(F)cc3)C2)s1", "note": "(stereo not given)", "inhibition": "-7.25%"}, {"smiles": "Cc1ccccc1NC(=O)CCOc1ccccc1", "inhibition": "58% (active)"}, {"smiles": "CCOc1ccccc1NC(=O)Cc1cccs1", "inhibition": "-4.91%"}, {"smiles": "CNC(=O)N1c2ccccc2C=Cc2ccccc21", "inhibition": "-6.09%"}, {"smiles": "C=CCSc1nsc(NC(=O)Nc2cccc(C(C)=O)c2)n1", "inhibition": "22.6%"}, {"smiles": "Cc1cc(NC(=O)Nc2ccccc2)n(-c2ccccc2)n1", "inhibition": "34.6%"}, {"smiles": "CC(=O)Nc1ccccc1C(=O)OCC(=O)c1cccc2ccccc12", "inhibition": "-4.88%"}, {"smiles": "Cc1cc(Nc2ccc(C(=O)N3CCCCC3)cc2)c2cccc(C)c2n1", "inhibition": "-5.1%"}, {"smiles": "Cc1cc(C)c2c3c(sc2n1)C(c1ccccc1)C(C#N)=C(N)O3", "note": "(stereo not given)", "inhibition": "16.2%"}, {"smiles": "CCOC(=O)C1C(c2ccc(O)cc2)NC(=O)NC1(O)C(F)(F)F", "note": "(stereo not given)", "inhibition": "-6.9%"}, {"smiles": "COc1ccccc1C(=O)Oc1ccc(N2C(=O)CCC2=O)cc1", "inhibition": "-6.4%"}, {"smiles": "COc1ccc(NC(=O)N2CCCC(c3nc(-c4ccc(F)cc4)no3)C2)cc1", "note": "(stereo not given)", "inhibition": "96% (active)"}, {"smiles": "Cc1cccc(C)c1NC(=S)N1CCCCCC1", "inhibition": "-6.49%"}, {"smiles": "O=C(CC1NCCc2ccccc21)Nc1cccc(Cl)c1", "note": "(stereo not given)", "inhibition": "51.4% (active)"}, {"smiles": "O=C(Nc1ccccc1)C1CCN(C(=O)c2ccc(Br)cc2)CC1", "inhibition": "6.29%"}, {"smiles": "COc1ccc(-n2nc(C(=O)NCC(=O)N3CCCCCC3)c3ccccc3c2=O)cc1Cl", "inhibition": "-9.59%"}, {"smiles": "S=C(NCc1ccco1)NCc1ccccc1Cl", "inhibition": "12.9%"}, {"smiles": "Cc1cnc(NC(=O)c2ccccn2)s1", "inhibition": "11.7%"}, {"smiles": "CCCCNC(=O)N1CCCC(N(C)CCc2ccc(OC)c(OC)c2)C1", "note": "(stereo not given)", "inhibition": "-2.02%"}]}]}
